Measurements reported in publication PMC4552634, “A New Set of Chemical Starting Points with Plasmodium falciparum Transmission-Blocking Potential for Antimalarial Drug Discovery” (PLoS ONE, 2015).
Where two headings read alike, the source gives them in different places. The campaign covered roughly 13,000 compounds. About 3,200 (25%) showed an effect of 50% or more. The list shows a part of the results.

Tested on: P. falciparum stage V gametocytes
Design: BacTiter-Glo ATP luminescence viability of purified stage V gametocytes in 384-well plates, per cent inhibition versus DMSO
Conditions: 48 h, 5 µM, inhibitor

| Structure (SMILES) | % Inhibition | % Inhibition (% Inhibition) |
| --- | --- | --- |
| O=C(N[C@H]1CCN(Cc2ccc(OC3CCN(Cc4ccccc4)CC3)c(Br)c2)C1)c1ccc(Cl)c(Cl)c1 [TCMDC-140286] | 18.35% | – |
| CC(C)[C@H]1CC[C@H](C)C[C@@H]1OC(=O)N[C@@H](Cc1ccc(O)cc1)C(=O)NC1CCN(Cc2ccc(OCCCN(C)C)cc2)C1 (stereo partly drawn) [TCMDC-140497] | 106.1% | – |
| CCOc1cccc2nc(NCCCNCc3ccc(Cl)c(Cl)c3)cc(NCCCNCc3ccc(Cl)c(Cl)c3)c12 [TCMDC-139413] | 102.1% | – |
| NC1=NC(Cc2ccccc2)N(c2ccc(Cl)cc2)C(N)=N1 (stereo not drawn) [TCMDC-131291] | 0.2754% | – |
| c1ccc(-c2nc(NCCCn3ccnc3)cc(-c3ccncc3)n2)cc1 [TCMDC-125417] | 49.28% | – |
| ON=C1CCc2cc(-c3nc(-c4cccc(OCCNCc5ccc(F)cc5)c4)[nH]c3-c3ccncc3)ccc21 [TCMDC-141188] | 20.84% | – |
| COc1ccc(Cl)cc1N1CCN(CCCNC(=O)c2ccc(-c3nc4cc(Cl)c(F)cc4[nH]3)cc2)CC1 [TCMDC-140094] | 66.12% | – |
| O=C(Nc1cccc(-c2nn3ccccc3c2-c2ccnc(Nc3ccc(-c4cc[nH]n4)cc3)n2)c1)c1c(F)cccc1F [TCMDC-135915] | -3.577% | – |
| O=C(O)C(F)(F)F.OCCN1CCN(Cc2ccc(-c3ccc(-c4nc5ccccc5[nH]4)cc3)cc2)CC1 [TCMDC-133025] | -7.938% | – |
| COc1cc(CCNCC(O)c2ccc([N+](=O)[O-])c(OCc3ccccc3)c2)cc(OC)c1OC (stereo not drawn) [TCMDC-132008] | 19.76% | – |
| COc1ccc(C=C2SC(=N)N(c3ccccc3OC)C2=O)cc1 [TCMDC-124486] | 37.63% | – |
| Cc1ccc2c(C3=CCN(CCCCC4(C)C(=O)Nc5c(F)cccc54)CC3)c(C)[nH]c2c1 (stereo not drawn) [TCMDC-141005] | 12.05% | – |
| COc1ccc(NC(=O)C2c3ccccc3C(=O)N(C3CCCC3)C2c2cccs2)c(OC)c1 (stereo not drawn) [TCMDC-125288] | -16.95% | – |
| OC(CN1CCN(C2CCCCC2)CC1)Cn1c2ccccc2c2cc(Br)ccc21 (stereo not drawn) [TCMDC-124167] | -21.87% | – |
| COc1cccc2c(N/N=C/c3ccccc3[N+](=O)[O-])cc(C)nc12 [TCMDC-142043] | 74.75% | – |
| CCOC(=O)CNC(=O)c1cc(=O)c2ccccc2o1 [TCMDC-131778] | 11.83% | – |
| O=C(/C=C/c1ccc(Cl)cc1)NCCCCCN1CCCC(C(=O)Nc2ccc(F)c(Cl)c2)C1 (stereo not drawn) [TCMDC-136113] | 4.941% | – |
| O=C(Nc1ccc(Br)cc1)N(CCN1CCOCC1)CC(O)COCc1ccc(F)cc1 (stereo not drawn) [TCMDC-141489] | 29.66% | – |
| CO/C(=C\C=C\c1cc2cc(Cl)c(Cl)cc2[nH]1)C(=O)NCCCN1CCN(c2cccc(OC)c2)CC1 [TCMDC-139161] | -21.84% | – |
| COc1cc(Cc2cnc(N)nc2N)cc(OCCn2ccccc2=O)c1OC [TCMDC-137347] | -6.593% | – |
| CCn1c(-c2nonc2N)nc2c(-c3ccccc3)ncc(OCCCNCCCN3CCOCC3)c21 [TCMDC-135858] | 109% | – |
| O=C(Nc1cccc(-c2cccc(-c3nc4ccccc4[nH]3)c2)c1)NC1CC1c1ccccc1 (stereo not drawn) [TCMDC-133253] | – | -2.475% |
| Cc1cccc2nc(-c3ccc(-c4cccc(NC(=O)Nc5ccc(Cl)c(Cl)c5)c4)s3)[nH]c12 [TCMDC-133272] | -3.418% | – |

| Structure (SMILES) | % Inhibition | % Inhibition (% Inhibition) |
| --- | --- | --- |
| N#Cc1ccc2[nH]cc(-c3cn4cc(SC5CCCC5)ccc4n3)c2c1 [TCMDC-134705] | -50.98% | – |
| CC1(C)N=C(N)N=C(N)N1OCc1cc(Cl)c(Cl)cc1CON1C(N)=NC(N)=NC1(C)C [TCMDC-131611] | -27.6% | – |
| Cc1nc(-c2nc(NCc3ccc4c(c3)OCO4)ncc2-c2ccsc2)sc1C [TCMDC-125358] | 15.74% | – |
| COc1ccc(C23Oc4cc(OC)cc(OC)c4C2(O)C2(CC3c3ccccc3)SCCCS2)cc1 (stereo not drawn) [TCMDC-132098] | 11.15% | – |
| CN1CCN(c2ccnc3ccc(NC(=O)Cc4ccc(OCc5ccccc5)cc4)cc23)CC1 [TCMDC-139349] | 24.22% | – |
| CCOc1cc2ncnc(Nc3ccc(OCc4c(Cl)cccc4Cl)c(OC)c3)c2cc1OCC [TCMDC-131927] | -5.801% | – |
| Cc1ccc(NC(=O)c2ccc(C(=O)NC3CCN(CC4CCCCC4)CC3)cc2)cc1 [TCMDC-136747] | -26.65% | – |
| COc1cc(-c2cc(-c3ccc(OCCN(C)C)cc3)[nH]c2-c2ccncc2)ccc1Cl [TCMDC-141251] | -2.677% | – |
| COc1ccc(N2CCN(CCCCNCc3ccc(NC(=O)c4cc(Cl)cc(Cl)c4)cc3)CC2)c(OC)c1 [TCMDC-138226] | 99.96% | – |
| CC(C)(C)c1nn(-c2ccccc2)c2[nH]c(=O)c(CNC3CCCCC3)cc12 [TCMDC-123551] | 7.742% | – |
| COc1ccc(Nc2nccc(N3CCC(NC(=O)c4cccc(NC(C)=O)c4)C3)n2)cc1 (stereo not drawn) [TCMDC-133611] | -20.16% | – |
| Cc1ccc2nc3sc(C(=O)NCCCN4CCC(N5CCCCC5)CC4)cc3cc2c1 [TCMDC-125157] | 73.7% | – |
| C/C=C1\CN2CC[C@H]1C[C@H]2[C@H](O)c1ccnc2ccc(O)cc12 [TCMDC-138272] | 3.79% | – |
| Cc1nn(CCOC(=O)NC(NCC2COc3ccccc3O2)C(Cl)(Cl)Cl)cc1[N+](=O)[O-] (stereo not drawn) [TCMDC-124139] | 72.15% | – |
| Cn1cnnc1Sc1ccc(CN2CCOc3ccc(C4=CCCCC4)cc3C2)o1 [TCMDC-124661] | -23.49% | – |
| COc1ccc2nccc(NN=Cc3cccc(C)n3)c2c1 [TCMDC-142034] | -10.1% | – |
| ON=C1CCc2cc(-c3nc(-c4ccc(OCCN5CCCCC5)cc4)[nH]c3-c3ccncc3)ccc21 [TCMDC-141174] | 1.604% | – |
| Fc1ccccc1-c1cc(Nc2ccncc2)nc(-c2cccnc2)n1 [TCMDC-125415] | 17.65% | – |
| COc1ccc(Nc2ncc3c(-c4cccc(NC(=O)Cc5cccc(F)c5)c4)c[nH]c3n2)cc1OC [TCMDC-135251] | -27.44% | – |
| O=C(NC1CCCCC1)N(Cc1ccc(-c2cccc(CNC3CCCC3)c2)cc1)C1CCN(Cc2ccccc2)CC1 [TCMDC-140638] | 83.36% | – |
| NCCCCc1c(-c2ccc(Cl)c(Cl)c2)[nH]c2ccc(Cl)cc12 [TCMDC-125841] | 97.12% | – |
| N#Cc1ccc(/C=C/C(=O)NCCCCCN2CCCN(C(=O)Nc3ccc(Cl)c(C(F)(F)F)c3)CC2)cc1 [TCMDC-136110] | 28.79% | – |
| CCOc1cccc(C2c3c(oc4ccccc4c3=O)C(=O)N2CCN(CC)CC)c1 (stereo not drawn) [TCMDC-124476] | -6.195% | – |

| Structure (SMILES) | % Inhibition | % Inhibition (% Inhibition) |
| --- | --- | --- |
| CCCCCCNC(=O)C1Cc2c([nH]c3ccc(F)cc23)C2(CCN(Cc3ccccc3)CC2)N1 (stereo not drawn) [TCMDC-141303] | 21.59% | – |
| CC(C)(C(=O)Nc1ccc(C2CCC(NCC3CC3)CC2)c(Cl)c1)c1cccc(OC(F)F)c1 (stereo not drawn) [TCMDC-134643] | 32% | – |
| O=C(Cc1ccccc1)NC(CCN1CCC(O)(c2cccc(C(F)(F)F)c2)CC1)c1ccc(Cl)c(Cl)c1 (stereo not drawn) [TCMDC-141711] | 14.28% | – |
| O=[N+]([O-])c1ccc(NC(=NC2CCCc3ccccc32)Nc2ccccc2Br)c(O)c1 (stereo not drawn) [TCMDC-139983] | -2.666% | – |
| COc1cc(NC(=O)c2sc(-c3ccc(Cl)cc3)cc2NC(=O)c2ccncc2)ccc1OCCN1CCCC1 [TCMDC-135398] | 121.8% | – |
| Cc1ccccc1N1CCN(c2ccc(C(=O)NC(C)C)cn2)CC1 [TCMDC-134577] | -17.52% | – |
| c1ccc2sc(Sc3ncnc4sccc34)nc2c1 [TCMDC-125539] | 99.53% | – |
| COc1ccc2nccc([C@@H](O)CN3CCC(NC(=O)C(c4cc5ccccc5o4)N4CCN(Cc5ccccc5)CC4)CC3)c2c1 (stereo partly drawn) [TCMDC-140988] | 30.33% | – |
| CC(Cc1ccc(CNC(=O)NCc2ccc(CC(C)NCCc3cccc(Cl)c3)cc2)cc1)NCCc1cccc(Cl)c1 (stereo not drawn) [TCMDC-139648] | 111.4% | – |
| Cc1cc(Cl)ccc1OC(C)C(=O)N1CCc2ccccc21 (stereo not drawn) [TCMDC-123620] | -14.46% | – |
| CCCn1c(Sc2ccc(C#N)c([N+](=O)[O-])c2)nnc1-c1ccc(OC)cc1 [TCMDC-135582] | 31.08% | – |
| CCN(CC)C(C)(C)CN(Cc1ccc(-c2ccc(C(F)(F)F)cc2)cc1)C(=O)Cn1c(CCc2cccc(F)c2F)nc(=O)c2ccccc21 [TCMDC-141049] | 64.05% | – |
| CN1CCC(N2CCN(c3ccc4c(=O)nc(CCc5cccc(F)c5F)n(CC(=O)N(C)Cc5ccc(-c6ccc(C(F)(F)F)cc6)cc5)c4n3)CC2)CC1 [TCMDC-136512] | 105.9% | – |
| Nc1cccc(-c2ccc3ccnc(N)c3c2)c1 [TCMDC-136762] | 21.07% | – |
| CC(=O)Nc1ccc(S(=O)(=O)N2CCN(c3nc(NC4CCCC4)c4ccccc4n3)CC2)cc1 [TCMDC-123869] | 2.309% | – |
| CCCNC[C@@H](O)[C@H](Cc1ccccc1)NC(=O)c1cc2c3c(c1)c(CC)cn3CCS(=O)(=O)N2C [TCMDC-135863] | 78.77% | – |
| OCC1CCN(Cc2ccc(-c3cccc(-c4nc5ccc(C(F)(F)F)cc5[nH]4)c3)cc2)CC1 [TCMDC-133130] | -16.83% | – |
| CC(C)(C)OC(=O)NCc1ccc(Nc2nnc(-c3cccc(C(=O)NCCC(c4ccccc4)c4ccccc4)c3)o2)cc1 [TCMDC-134989] | 99.36% | – |
| CCN(CCCN1CCCCC1)c1cc(C)nc(Nc2ccc(Cl)cc2)n1 [TCMDC-137488] | -3.889% | – |
| Cc1cc(Nc2ccc(C)c(Cl)c2)n2ncnc2n1 [TCMDC-123501] | -28.24% | – |
| O=C(Cn1c(CCc2cccc(F)c2F)nc(=O)c2ccccc21)N(Cc1ccc(-c2ccc(C(F)(F)F)cc2)cc1)C1CCN(C2CCOCC2)CC1 [TCMDC-136502] | 73.92% | – |
| Cc1cc2nc(-c3ccc(/C=C/C(=O)NCCCc4ccccc4)cc3)[nH]c2cc1C [TCMDC-140436] | -5.063% | – |
| COc1cc2c(Nc3cccc(NC(=O)c4ccccc4)c3)ncnc2cc1OCCCN1CCOCC1 [TCMDC-135174] | 18.79% | – |
